Experimental data taken from PubChem BioAssay AID1745845 (National Center for Advancing Translational Sciences (NCATS), 2022).
The whole screen tested about 360,000 compounds, of which about 2,600 (0.72%) were called active. A call without a number means that no potency is given here. Another 5% or so got no clear call; they are omitted. Calls follow the shape of the dose curve; as a rule, active = well fitted inhibition curve with a large enough effect; inconclusive = small, poorly fitted or top-dose-only effect; inactive = no such curve, though single readings can be large or run the other way. For the sample, actives were picked, then their nearest neighbours and some compounds at random.

test: Primary qHTS for Inhibitors of ATXN expression; details: HEK-293 ATXN2-luciferase reporter, luminescence, 24 h; series mostly up to 57 µM; also: nearly all actives have a fitted effect of over 55% in size
Procedure, shortened: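 qHTS (up to 57 uM final) was run with 24 h compound exposure of reporter cells at 37 °C. Each well was multiplexed: SteadyGlo luminescence measured ATXN2-luciferase expression after a fluorogenic Gly-Phe-AFC viability readout (25 uM final).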
Potency is read from the fitted curve at half-maximal effect.

Structure (SMILES) | Potency
CN(C)CCCN(C(=O)c1ccc(S(=O)(=O)N2CCCCCC2)cc1)c1nc2ccc(Br)cc2s1 | 31.6 µM (active)
O=C1NC(=O)C(=Cc2cccc(C(F)(F)F)c2)S1 | inactive
COc1cccc(CNC(=O)c2cc(=O)[nH]c3ccc(S(=O)(=O)N4CCCCC4)cc23)c1 | inactive
CCCCNC(=O)C1CCCN(c2nnc(C)c3c(C)n(-c4ccc(Cl)cc4)nc23)C1 (configuration not stated) | inactive
CCOc1ccc(-c2nonc2NC(=O)c2oc3ccc(C)cc3c2C)cc1OCC | inactive
O=C(Nc1ccc2oc(-c3ccc(O)c(Br)c3)nc2c1)c1cc2ccccc2o1 | inactive
Cc1nnc(N/N=C/c2ccccn2)[nH]c1=O | 2 µM (active)
COC(=O)c1sc(NC(=O)c2ccc(OC)cc2OC)nc1C | 2.24 µM (active)
COc1ccccc1N1CCN(c2ncnc3onc(-c4ccc(F)cc4)c23)CC1 | inactive
CCCS(=O)(=O)N1CCC(n2c(C(F)(F)F)nc3cccnc32)CC1 | inactive
O=C(Nc1ccccn1)C1CCN(S(=O)(=O)c2ccccc2)CC1 | inactive
Cc1ccc(-n2c(SCC(=O)N/N=C/C=C/c3ccccc3[N+](=O)[O-])nc3ccccc3c2=O)cc1 | inactive
CCS(=O)(=O)N1CCc2cc(C(=O)NCc3ccc(OC)cc3)ccc21 | inactive
O=C1CC(c2ccc(F)cc2F)c2cc3c(cc2N1)OCO3 (configuration not stated) | inactive
C=CCn1c(COc2cccc3cccnc23)nnc1SCC(=O)OC | inactive
Cc1cc(C)c2sc(NC(=O)c3ccc(S(=O)(=O)N4CCCC4)cc3)nc2c1 | inactive
COC(=O)c1sc(NC(=S)NC(=O)c2ccc(C)cc2)nc1C | inactive
CCN(CC)CCNC(=O)c1cc(S(C)(=O)=O)ccc1OC | inactive
O=C(O)c1cc([N+](=O)[O-])c(Nc2cccc3ccccc23)c([N+](=O)[O-])c1 | inactive
CO[C@H]1O[C@@H]2O[C@@]3(C)CC[C@@H]4[C@@H](C)CC[C@@H]([C@H]1C)[C@@]24OO3 | inactive
COc1ccc(/C=C2\SC(=O)N(CCC(=O)NC3CCS(=O)(=O)C3)C2=O)cc1 (configuration not stated) | inactive
